Compound activity: PubChem BioAssay, National Center for Advancing Translational Sciences (NCATS)
In the library only some 2.1% were active in any assay of this set; here they are far more common.
Abeta rescue = qHTS for compounds that reverse cellular toxicity of Amyloid beta (A-beta) peptide in yeast: Primary Screen; yeast expressing A-beta42, growth rescue, OD600, 48 h; response scale: 0% DMSO, 100% iron-clioquinol control; Potency, µM (series often up to 46.1 µM), actives largely listed as activators; 410,000 tested, 0.063% active; further: nearly all actives have a fitted effect of over 55% in size
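Growth rescue measured by 600 nm absorbance after 48 h yeast culture at 30 C with compound. Values normalized between DMSO and an equimolar ferric chloride plus clioquinol control.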
TDP-43 yeast inh = qHTS of TDP-43 Inhibitors | TDP-43 expressing yeast growth rescue, BacTiter-Glo, 24 h | Potency, µM (series often up to 46.1 µM), for inactives: at the top dose growth rescue (activation), hits mostly activators | 410,000 tested, 1.8% active; further: % of control where 0% means no effect; nearly all actives have a fitted effect of over 50% in size
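In this qHTS, compounds that restore growth of yeast expressing TDP-43 appear as activators. Cells (OD600=0.02, galactose medium, raffinose-pregrown) are incubated with compound 24 hr at 30 deg C and growth is quantified by BacTiter-Glo.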
FUS yeast rescue = qHTS for Suppressors of FUS Proteinopathy: Primary screen using FUS-linked yeast assay; Potency, µM (doses to about 76.6 µM), hits mostly activators; 390,000 tested, 0.24% active; S. cerevisiae FUS-expressing, growth rescue, OD600, 24 h;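 further: plate controls were DMSO vehicle for no effect and reference control for full effect; nearly all actives have a fitted effect of over 55% in size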
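S. cerevisiae expressing FUS from galactose induction served as the toxicity model. Growth after 24hr at 30C, read as absorbance at 600 nm, indicates suppression of toxicity; compounds dosed at several concentrations.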
aSyn yeast inh = qHTS of alpha-syn Inhibitors; Yeast expressing alpha-synuclein, growth rescue, BacTiter-Glo, 24 h; Potency, µM (top dose mostly 46.1 µM), inactives show at the highest dose growth rescue (activation), hits mostly activators; 370,000 tested, 0.14% active; further: % of control where 0% means no effect; nearly all actives have a fitted effect of over 65% in size
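Screening used galactose-induced yeast with toxic alpha-synuclein levels, exposed to compound for 24 hr at 30 deg C. Cell growth, read with BacTiter-Glo luminescence, gave the measured signal.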
Numbers without * were called inactive; [ ] = dose if it differs, or a comment. The call rests on the fitted dose curve; in most records, active means well fitted curve in the direction sought with a large enough effect; inconclusive means small, poorly fitted or top-dose-only effect, or another doubt; inactive means no such curve, though single readings can be large; an effect the other way counts as inactive or inconclusive. Potency means the concentration at half of the fitted maximal effect.

How did OC(COc1ccccc1)Cn1c2ccccc2c2ccccc21 (stereo unspecified) do in these assays?
Abeta rescue: inconclusive; TDP-43 yeast inh: 18µM*; aSyn yeast inh: 22%

What do the screens show for `CCOC(=O)c1cnc(N2CCN(c3ccc(C)cc3C)CC2)c2ccccc12`?
Abeta rescue: inactive; TDP-43 yeast inh: 10%; FUS yeast rescue: inactive

What do the screens show for `COc1ccc(Cl)cc1NS(=O)(=O)c1ccc2[nH]c3c(c2c1)CCCC3`?
Abeta rescue: inactive; TDP-43 yeast inh: 13µM*; FUS yeast rescue: inactive

What do the screens show for `CCN(CC)c1ccc(/C=C2\C=Cc3ccccc32)cc1`?
aSyn yeast inh: 2%

How did CC(C)Oc1ccc(C(=O)OCC(=O)NC(=O)NC2CCCC2)cc1 do in these assays?
Abeta rescue: inconclusive; TDP-43 yeast inh: 20µM*; FUS yeast rescue: inactive; aSyn yeast inh: 17%

What do the screens show for `CCOC(=O)c1c(NC(C)=O)sc2c(O)c(Br)cc(Br)c12`?
Abeta rescue: inactive; TDP-43 yeast inh: 13µM*; aSyn yeast inh: -4%

What do the screens show for `C[C@H]1CN([C@@H](C)CO)C(=O)CCCn2cc(nn2)CO[C@@H]1CN(C)S(=O)(=O)c1ccc2ccccc2c1`?
Abeta rescue: inactive; TDP-43 yeast inh: 12%; FUS yeast rescue: inactive; aSyn yeast inh: 3.5µM*

What do the screens show for `COC(=O)c1ccc(NS(=O)(=O)c2ccc(SC)cc2)cc1`?
Abeta rescue: inactive; TDP-43 yeast inh: -9%; FUS yeast rescue: inactive; aSyn yeast inh: -12%

Results for S=C(NCc1cccs1)Nc1ccc(Br)cc1Cl ?
Abeta rescue: inconclusive; TDP-43 yeast inh: 35µM*; FUS yeast rescue: inactive; aSyn yeast inh: -11%

Results for COc1ccc(OC[C@@H](O)CN2CCC(C(O)(c3ccccc3)c3ccccc3)CC2)cc1 ?
FUS yeast rescue: inactive

Results for O=C(CSc1nc2sc3c(c2c(=O)n1-c1ccc(Cl)cc1)CCC3)Nc1ccc(C(=O)O)cc1 ?
FUS yeast rescue: inactive

How did COc1cc2oc3ccccc3c(=O)c2cc1OC do in these assays?
Abeta rescue: inactive; TDP-43 yeast inh: 16µM*; FUS yeast rescue: inactive; aSyn yeast inh: inconclusive

Results for COc1ccc(C(=O)N/N=C/C(Br)=C/c2ccccc2)cc1 ?
Abeta rescue: inactive; TDP-43 yeast inh: 2%; FUS yeast rescue: inactive; aSyn yeast inh: -12%

How did OC(c1ccc(F)cc1)c1nc(-c2cc3ccccc3o2)cs1 (stereo unspecified) do in these assays?
Abeta rescue: inconclusive; TDP-43 yeast inh: 25µM*; FUS yeast rescue: inactive; aSyn yeast inh: inconclusive

Results for COc1ccc(C2=NN(C(=O)CSc3nc4ncc(Cl)cc4[nH]3)C(c3ccco3)C2)cc1 (stereo unspecified) ?
Abeta rescue: inactive; TDP-43 yeast inh: 35µM*; FUS yeast rescue: inconclusive; aSyn yeast inh: 0%

What do the screens show for `N=c1c2c(-c3ccccc3)c(-c3ccccc3)n(Cc3ccccc3)c2ncn1C1CCOCC1`?
FUS yeast rescue: inactive

How did CC1CN(C(=O)N2CCC(C(=O)NCCCc3ccccc3)CC2)c2cc(Cl)ccc2O1 (stereo unspecified) do in these assays?
Abeta rescue: inactive; TDP-43 yeast inh: inconclusive; FUS yeast rescue: inactive

What do the screens show for `O=c1c2cnn(-c3ccc(Cl)cc3)c2ncn1Cc1ccc(Cl)cc1Cl`?
Abeta rescue: inactive; TDP-43 yeast inh: 19%; FUS yeast rescue: inactive

How did Cc1cc(C)n(-c2cc(C(C)(C)C)nc3c(-c4ccc(Cl)cc4)cnn23)n1 do in these assays?
Abeta rescue: inactive; TDP-43 yeast inh: -23%; FUS yeast rescue: inactive; aSyn yeast inh: -7%

Results for O=C(COC(=O)/C=C/c1ccc(Cl)cc1Cl)NCC1CCCO1 (stereo unspecified) ?
Abeta rescue: inactive; TDP-43 yeast inh: 20µM*; FUS yeast rescue: inactive; aSyn yeast inh: 5%[1.84 µM]

What do the screens show for `CCOc1ccc(Nc2nn(-c3ccc(OC(F)(F)F)cc3)nc2C(C)=O)cc1`?
Abeta rescue: inactive; TDP-43 yeast inh: -2%; FUS yeast rescue: inactive

What do the screens show for `O=C(Nc1cccc(C(F)(F)F)c1)c1cccc(C(=O)Nc2cccc(C(F)(F)F)c2)c1`?
Abeta rescue: inactive; TDP-43 yeast inh: 8%; FUS yeast rescue: inactive

Results for Cc1nn2c(-c3ccccc3)ccnc2c1Br ?
Abeta rescue: inactive; TDP-43 yeast inh: 20µM*; FUS yeast rescue: inactive; aSyn yeast inh: 4%

Results for O=C(Nc1ccc(Cl)cc1)C1Cc2c(-c3ccc(Cl)cc3)ccnc2O1 (stereo unspecified) ?
Abeta rescue: inactive; TDP-43 yeast inh: 28%; FUS yeast rescue: inactive; aSyn yeast inh: -4%

Results for CC(C)Oc1ccc(CNS(=O)(=O)c2ccc(-c3cc(C(F)(F)F)on3)s2)cc1 ?
Abeta rescue: inactive; TDP-43 yeast inh: -1%; FUS yeast rescue: inactive

What do the screens show for `CCN(CC)c1ccc(C(=O)Nc2ccccc2)cc1[N+](=O)[O-]`?
Abeta rescue: inactive; TDP-43 yeast inh: 25µM*; FUS yeast rescue: inactive; aSyn yeast inh: 4%

Results for Cc1cccc(CCNC(=O)c2ccc(Sc3ccccc3Cl)c([N+](=O)[O-])c2)c1 ?
FUS yeast rescue: inactive

How did Cc1nonc1OC(C)CNc1ccc([N+](=O)[O-])cc1 (stereo unspecified) do in these assays?
Abeta rescue: inactive; TDP-43 yeast inh: 20µM*; FUS yeast rescue: inactive; aSyn yeast inh: -5%

Results for CCOC(=O)C1CCCN(C2CC(=O)N(c3ccc(N4C(=O)CC(N5CCCC(C(=O)OCC)C5)C4=O)cc3)C2=O)C1 (stereo unspecified) ?
Abeta rescue: inactive; TDP-43 yeast inh: 8%; FUS yeast rescue: inactive; aSyn yeast inh: 6%

Results for CCc1ccc(C=NN2CCN(Cc3ccc(C)cc3C)CC2)cc1 ?
FUS yeast rescue: inactive

What do the screens show for `CCOC(=O)[C@]12CCCC=C1N(CCC1=CCCCC1)C(=O)[C@H](CC(=O)NCCC(C)C)C2`?
Abeta rescue: inactive; TDP-43 yeast inh: 25µM*; FUS yeast rescue: inactive; aSyn yeast inh: -18%

Results for O=C(c1cc2ccc3cccnc3c2[nH]1)N1CCN(c2cccc(Cl)c2)CC1 ?
Abeta rescue: inactive; TDP-43 yeast inh: 13µM*; FUS yeast rescue: inconclusive

Results for COC(=O)c1cc(-c2cccc(OC(F)(F)F)c2)c(=O)n2c1CCC2 ?
FUS yeast rescue: inactive

What do the screens show for `O=S(=O)(NCc1ccccc1)c1ccc(Br)s1`?
Abeta rescue: inactive; TDP-43 yeast inh: 11µM*; FUS yeast rescue: inactive; aSyn yeast inh: 10%
